Rab9 promoter act = qHTS Assay for Rab9 Promoter Activators; Huh7 Rab9 promoter-luciferase reporter, luminescence, 24 h; Potency, µM (highest dose often 9.22 µM), without a hit: at the highest dose activation, negative = inhibition, usual class: activators; 2.8% of 320,000 active; AID 485297, 2010; further: % of control where 0% means no effect; nearly all actives have a fitted effect of over 60% in size
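Huh7 cells stably carrying a Rab9 promoter-luciferase reporter, 1500 cells per well in OP-MEM I with 10% FBS, treated with compound 24 hours at 37C. Luciferase activity read by luminescence after 10 minutes with Amplite reagent.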
p53 reactivator = qHTS assay for re-activators of p53 using a Luc reporter. H1299 p53-A138V BP100-luciferase reporter, luminescence, 24 h. 0.063% of 320,000 active. Potency, µM (highest dose often 92.2 µM), for inactives: at the highest dose activity change, positive = activation, most hits filed as activators; further: % of control where 0% means no effect; nearly all actives have a fitted effect of over 45% in size
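H1299 (p53-null), stable ts p53-A138V + BP100-Luc; 1000 cells/well, Opti-MEM/10% FBS; cpd 4 pt, 1:5; 24 h, 37 deg C, 5% CO2; detection reagent 10 min RT; luminescence.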
ELG1 genotox = qHTS screen for small molecules that induce genotoxicity in human embryonic kidney (HEK293T) cells expressing luciferase-tagged ELG1. Potency, µM (doses to about 46 µM), for inactives: at the highest dose activity change, positive = activation, actives largely listed as activators. HEK293T ELG1-luciferase reporter, luminescence, 16 h. AID 504466, 2011. 1.3% of 330,000 active; further: % of control where 0% means no effect; nearly all actives have a fitted effect of over 60% in size
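Step 1: seed 2,000 HEK293T ELG1-luciferase cells per well. Step 2: add compound or DMSO, incubate 16 hr at 37 °C. Step 3: ONE-Glo, 30 min at room temperature, read luminescence.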
FLuc counter = qHTS profiling assay for firefly luciferase inhibitor/activator using purifed enzyme and Km concentrations of substrates (counterscreen for miR-21 project). purified FLuc, Km substrates, luminescence inhibition. Potency, µM (doses to about 57.5 µM), without a hit: at the highest dose activity change, negative = inhibition, most hits filed as inhibitors. 6.9% of 360,000 active. AID 588342, 2011;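 further: plate controls were vehicle for no effect and reference inhibitor for full effect; nearly all actives have a fitted effect of over 55% in size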
Target sequence (P08659 whole entry, looked up): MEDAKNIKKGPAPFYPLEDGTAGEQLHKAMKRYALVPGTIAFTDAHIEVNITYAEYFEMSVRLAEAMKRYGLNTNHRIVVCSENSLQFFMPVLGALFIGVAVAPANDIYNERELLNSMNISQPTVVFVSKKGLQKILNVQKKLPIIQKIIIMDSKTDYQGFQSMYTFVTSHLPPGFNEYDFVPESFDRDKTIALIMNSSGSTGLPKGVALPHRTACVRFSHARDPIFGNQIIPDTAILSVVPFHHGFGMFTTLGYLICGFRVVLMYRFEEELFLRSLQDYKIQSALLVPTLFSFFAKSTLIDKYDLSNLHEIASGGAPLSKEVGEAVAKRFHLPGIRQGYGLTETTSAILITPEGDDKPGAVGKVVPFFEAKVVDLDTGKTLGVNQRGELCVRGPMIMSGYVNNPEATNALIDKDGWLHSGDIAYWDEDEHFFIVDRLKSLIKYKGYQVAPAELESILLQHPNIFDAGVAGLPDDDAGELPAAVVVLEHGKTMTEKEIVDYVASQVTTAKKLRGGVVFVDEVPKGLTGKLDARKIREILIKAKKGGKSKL
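Purified P. pyralis luciferase, 10 nM final, with Km-level 10 uM D-luciferin and 10 uM ATP in 50 mM Tris acetate pH 7.5, 10 mM Mg acetate, 0.01% Tween-20, 0.05% BSA; 6-point qHTS titration about 60 µM downward; luminescence read.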
NPC1 prom act = qHTS Assay for NPC1 Promoter Activators; Huh7 NPC1 promoter luciferase reporter, 24 h; Potency, µM (titrated, usually from 9.22 µM), for the others: top-dose activation, actives largely listed as activators; 2.4% of 320,000 active; AID 485313, 2010; further: % of control where 0% means no effect; nearly all actives have a fitted effect of over 60% in size
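Luciferase expression driven by the NPC1 promoter was measured in stably transfected Huh7 cells after a 24 h compound incubation, using a luciferase reagent and a luminescence read.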
SMN2 splice up = qHTS Assay for Enhancers of SMN2 Splice Variant Expression | HEK293 SMN2-luciferase splicing reporter, luminescence, 30-36 h | Potency, µM (series often up to 46.1 µM), inactives show at the highest dose activity change, positive = activation, actives largely listed as activators | 2.8% of 210,000 active | AID 1458, 2008; further: % of control where 0% means no effect; nearly all actives have a fitted effect of over 55% in size
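qHTS luciferase splicing reporter: luminescence rises when SMN2 exon 7 is included in transfected HEK293 cells. Compound exposure lasted 30-36 h at 37C, with 4.5 mM final sodium butyrate as control, followed by a ONE-Glo read.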
The depositor's hits bear a star; ? = inconclusive; · = no result shown; [ ] = dose if it differs, or a comment. Sampled rows, rich in hits. Any-hit rate of the full collection: about 7.3%. The call rests on the fitted dose curve; in most records, active means well fitted curve in the direction sought with a large enough effect; inconclusive means small, poorly fitted or top-dose-only effect, or another doubt; inactive means no such curve, though single readings can be large; an effect the other way counts as inactive or inconclusive. Potency means the concentration at half of the fitted maximal effect.

SMILES | Rab9 promoter act | p53 reactivator | ELG1 genotox | FLuc counter | NPC1 prom act | SMN2 splice up
COc1ccc(-c2csc(N(CCCN(C)C)C(=O)c3ccccc3C)n2)cc1 | 0.28µM* | · | -10% | 2% | 8% | ·
O=C(NCCc1ccccc1)C1CCN(c2ncccn2)CC1 | -2% | 3% | 6% | -9% | 11% | ·
CC(C)c1c(C(=O)N/N=C/c2cccnc2)nnn1-c1nonc1N | 0% | 0% | -3%[9.26 µM] | -17% | -2% | ·
Fc1ccc(CNc2nc(-c3ccc(Cl)cc3)cc(C(F)(F)F)n2)cc1 | · | · | · | -2% | · | -14%
COc1cccc(/C=N/NC(=S)Nc2cccc(C(=O)O)c2)c1O | -6% | -13% | 2% | 0.19µM* | -3% | 16µM*
CCCN(Cc1cccs1)C(=O)Nc1cc(C)ccc1OC | · | · | · | 2% | · | ·
O=C(Nc1ccccc1C(=O)O)c1cccc(NC(=O)c2ccccc2Br)c1 | -5% | · | -3% | 24µM* | 0% | ·
O=C(Nc1ccc2[nH]c(=S)sc2c1)c1ccccc1 | ? | 8% | ? | ? | 2.8µM* | 11µM*
Clc1cccc(Cl)c1Cn1ccc(C2CC2)n1 | 3.2µM* | 14% | ? | 12µM* | ? | ?
Cc1cc2sc(NC(=O)c3ccco3)nc2cc1Cl | 1.1µM* | · | ? | 1.3µM* | 1.4µM* | ·
COc1ccccc1CNc1ncnc2c1cnn2-c1ccc(C)cc1 | · | · | · | 17µM* | · | ·
CCN(CC)c1ccc(/C=C/c2cc(-c3ccccc3)c3ccccc3n2)cc1 | -4% | 0% | -1% | ? | -7% | ·
CCCNC(=O)Cn1nc(-c2ccc(F)cc2)c2cnc3ccc(F)cc3c21 | · | · | · | -2% | · | ·
Cc1cc(NC(=O)c2noc3c2CCc2ccccc2-3)no1 | ? | 11% | ? | -11% | 27% | ?
COc1ccc(CNC(=O)c2csc3c2CCCC3)cc1 | 2% | -8% | 0% | ? | 9% | ·
CCOc1ccc(NC(=O)CSC2=Nc3ccccc3C3=NC(CC(=O)NCc4ccccc4OC)C(=O)N23)cc1 (centres undefined) | · | · | · | -3% | · | ·
Cc1ccc(-c2nnc(-c3ccc(Br)cc3)o2)o1 | 3.2µM* | ? | ? | 3µM* | ? | 13µM*
CCOC(=O)C1(Cc2cccc(OC)c2)CCN(Cc2ccccc2)CC1 | -1% | 0% | -12% | 2% | 0% | ·
Cc1cccc(-c2nc3ccccc3c(=O)[nH]2)c1 | 3.2µM* | ? | ? | 11µM* | 2.8µM* | ·
Cc1cc(-c2ccccc2)nc(N/N=C/c2ccc(O)cc2)n1 | 0% | 7% | -2% | 1.5µM* | 12% | ·
COc1cccc(/C=N/NC(=O)C[n+]2ccccc2)c1O | -8% | ? | 1% | ? | 1% | 18%
Cc1ccc(/C=C2/NC(=O)N(c3ccccc3)C2=O)o1 | ? | 14% | ? | ? | 26% | -4%
O=C(O)c1ccc(NC(=O)c2ccccc2NC(=O)c2cccc(Br)c2)cc1 | -2% | · | 5% | 11µM* | -2% | ·
Nc1ccccc1NC(=O)NC(=O)c1ccccc1 | 2.2µM* | · | ? | 11µM* | ? | ·
Brc1ccsc1-c1csc(-c2ccncc2)n1 | 28% | ? | ? | ? | 25% | ·
SMILES | Rab9 promoter act | p53 reactivator | ELG1 genotox | FLuc counter | NPC1 prom act | SMN2 splice up
Cc1ccc(Nc2nc(-c3sc(N)nc3C)cs2)cc1 | 2.2µM* | 7% | ? | 2.1µM* | 0.79µM* | ·
CCC1=C2CC[C@H]3C(=O)N(CC)C(=O)[C@H]3[C@H]2[C@@]2(Cc3ccccc3)C(=NCC3CC3)OC(=O)N2C1=O | · | · | · | · | · | 6%
CCN1C(=NCc2ccc(OC)cc2)N[C@@H](c2ccccc2)[C@H](C(=O)OC)[C@H]1C | 0% | -2% | -2% | 1% | 2% | ·
Cc1nc2sc3c(c2c(=N)n1N)CCCC3 | -10% | 3% | 0% | -4% | -8% | -7%
Cc1ccc(CNC(=O)CCCn2c(=O)c3ccccc3n(CC(=O)C(C)(C)C)c2=O)cc1 | · | · | · | -13% | · | -6%
Cc1ccc2nc(-c3ccc(NC(=O)CSc4nc(N)cc(=O)[nH]4)cc3)sc2c1 | 2.8µM* | ? | ? | 3.4µM* | 2.8µM* | ·
Cc1cccc(-n2ncc3c(N4CCOCC4)ncnc32)c1 | 0.35µM* | 7% | ? | 0.54µM* | 0.35µM* | -68%
CCOc1ccc(C(=O)N2CCCC(c3nc(-c4cccs4)no3)C2)cc1 (centres undefined) | 3% | 9% | 6% | 21µM* | 1% | ·
CCc1nnc(NC(=O)CSc2nnc(C)n2-c2ccc(C)cc2)s1 | -3% | -3% | -5% | 4% | 0% | -3%
O=C(O)c1ccc(N2C(=O)CC(N3CCN(c4ccc(Cl)cc4)CC3)C2=O)cc1 (centres undefined) | 0% | 3% | -4% | 1% | 0% | ·
Cc1ccc(/C=C/C(=O)CCC(=O)O)cc1 | ? | 11% | 13% | 6.7µM* | 22% | ·
Cc1cc(=O)[nH]c(SCc2cn3ccccc3n2)n1 | -3% | 11% | 4% | -10% | 1% | 18%
N/C(=N\OC(=O)c1csnn1)c1ccc(C(F)(F)F)cc1 | ? | 8% | 13% | 19µM* | ? | ·
CCCCCCCC1=Cc2ccc(F)cc2C(C(C(C)=O)C(=O)OC)N1C(=O)OC (centres undefined) | · | · | · | · | · | 6%
O=C(Nc1nc2ccccc2s1)c1ccc(Cl)s1 | ? | ? | 1.2µM* | 1.9µM* | 1µM* | 6.3µM*
COc1cccc(NC(=O)Nc2cc(C(=O)O)ccc2C)c1 | -2% | 1% | 2% | ? | -1% | -10%
CCN(CC(=O)Nc1c(F)cccc1F)C(=O)CNC(=O)c1ccco1 | 0% | 8% | -2% | -1% | -5% | ·

Screening data (PubChem)
